# Data taken from publication PMC5540273 (PLoS ONE, 2017).
# Legend:
# Conditions in all cases: concentration: 1 μM,replicates: in singlicate; n = 1
# [1] = test system: T1, IKK-alpha
# T1 construct: gene CHUK
# [2] = test system: T2, IKK-beta
# T2 construct: gene IKBKB
# [3] = test system: T3, IKK-epsilon
# T3 construct: gene IKBKE
# [4] = test system: INSRR
# [5] = test system: INSR
# [6] = test system: IRAK1
# [7] = test system: IRAK3
# [8] = test system: IRAK4
# [9] = test system: ITK
# [10] = test system: JAK1(JH1domain-catalytic)
# [11] = test system: JAK1(JH2domain-pseudokinase)
# [12] = test system: JAK2(JH1domain-catalytic)
# [13] = test system: JAK3(JH1domain-catalytic)
# [14] = test system: T4, JNK1
# T4 construct: gene MAPK8
# [15] = test system: T5, JNK2
# T5 construct: gene MAPK9
# [16] = test system: T6, JNK3
# T6 construct: gene MAPK10
# [17] = test system: KIT-autoinhibited
# [18] = test system: KIT
# [19] = test system: LATS1
# [20] = test system: LATS2
# 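Note: KINOMEscan kinase panel screen.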
SMILES,%Inh [1],%Inh [2],%Inh [3],%Inh [4],%Inh [5],%Inh [6],%Inh [7],%Inh [8],%Inh [9],%Inh [10],%Inh [11],%Inh [12],%Inh [13],%Inh [14],%Inh [15],%Inh [16],%Inh [17],%Inh [18],%Inh [19],%Inh [20]
Cn1cc(-c2cccc3c(N)c(C(N)=O)nnc23)cn1,28%,39%,0%,9%,19%,31%,9%,17%,15%,9%,61%,32%,38%,14%,5%,8%,16%,5%,3%,0%
O=C1NCCc2[nH]c(-c3ccncc3)cc21,88%,40%,2%,0%,8%,98.6%,0%,0%,0%,6%,26%,73%,87%,30%,24%,45%,0%,14%,23%,34%
Cc1n[nH]c2cc(Nc3ccnc(Nc4cccc(CN5CCOCC5)c4)n3)ccc12 [GW682569],0%,25%,38%,0%,7%,79%,89%,87%,1%,48%,98.8%,99.4%,79%,96.2%,58%,85%,28%,97.7%,0%,0%
O=C(Nc1cccc(Oc2ccc3nccn3n2)c1)Nc1cccc(C(F)(F)F)c1,34%,0%,0%,15%,0%,13%,23%,0%,0%,27%,0%,9%,25%,0%,0%,0%,68%,100%,0%,0%
O=C(Nc1n[nH]c2cc(-c3ccco3)ccc12)C1CC1 [SB-737447],0%,0%,0%,5%,2%,0%,0%,0%,0%,2%,63%,27%,30%,38%,17%,32%,7%,23%,0%,10%
N#Cc1cccc(C(=O)NC2CCN(c3ccnc(Nc4ccc(F)cc4)n3)C2)c1 (stereo not shown) [GSK1379708],16%,16%,0%,0%,4%,17%,27%,2%,2%,17%,0%,16%,0%,26%,34%,17%,0%,9%,0%,0%
C[C@@H]1CNc2c(sc3ccc4nc(-c5ccncc5)ccc4c23)C(=O)N1,14%,0%,0%,0%,0%,78%,42%,0%,0%,0%,64%,0%,78%,0%,0%,0%,7%,34%,0%,24%
CC(=O)c1c(-c2ccncc2)[nH]c(-c2ccncc2)c1C [GW493036],35%,30%,2%,0%,0%,85%,0%,32%,13%,12%,0%,20%,0%,25%,8%,11%,0%,0%,7%,4%
Cn1ccc2ncnc(Oc3ccc(NC(=O)Nc4cncc(C(F)(F)F)c4)c(Cl)c3)c21,0%,0%,0%,0%,0%,0%,0%,0%,0%,0%,0%,0%,0%,0%,0%,0%,17%,99.9%,0%,0%
CC(C)c1nc(-c2cccc(NS(=O)(=O)c3ccccc3)c2)c(-c2ccnc(Nc3ccc4c(c3)CN(C)CC4)n2)s1 [GSK1649598],2%,15%,42%,0%,35%,65%,10%,16%,47%,25%,0%,20%,75%,84%,87%,94%,21%,99.9%,6%,27%
C[C@@H]1CNc2c(sc3ccc4nc(-c5ccc(O)cc5)ccc4c23)C(=O)N1,27%,24%,14%,0%,7%,97.1%,14%,14%,3%,0%,36%,53%,94.6%,18%,0%,6%,0%,54%,17%,13%
COC(=O)Nc1nc2cc(Oc3ccc(NC(=O)Nc4cc(C(F)(F)F)ccc4Cl)cc3)ccc2[nH]1.Cl [GW697465],35%,16%,0%,0%,0%,23%,0%,8%,12%,21%,0%,25%,0%,20%,61%,8%,0%,100%,100%,0%
O=C(NCC1CC1)c1ccc(-c2cc(C(=O)NC3CC3)ccc2F)cc1 [GW810445],0%,0%,0%,0%,0%,0%,1%,0%,0%,0%,0%,12%,0%,0%,0%,0%,0%,0%,0%,0%
CN1CCN(CCNc2nc3cc(Oc4ccc(NC(=O)Nc5cc(C(F)(F)F)ccc5F)cc4)ccc3[nH]2)CC1.Cl.Cl [GW768504],0%,0%,14%,0%,5%,0%,5%,0%,0%,28%,15%,5%,0%,0%,0%,0%,4%,99.8%,0%,0%
CN(c1ccccc1CNc1nc(Nc2ccc3c(c2)CC(=O)N3)ncc1C(F)(F)F)S(C)(=O)=O,0%,0%,35%,69%,93.5%,26%,65%,27%,56%,74%,66%,98.6%,99.2%,64%,66%,63%,0%,38%,65%,76%
OCCn1cc(-c2cnc3nnn(Cc4ccc5ncccc5c4)c3n2)cn1,3%,0%,0%,0%,0%,0%,0%,0%,0%,0%,10%,0%,0%,10%,0%,0%,0%,0%,0%,24%
COc1cc(Nc2nccc(N3CCC(NC(=O)c4cccc(C#N)c4)C3)n2)cc(OC)c1OC (stereo not shown) [GSK1379751],19%,0%,5%,0%,0%,58%,70%,15%,0%,0%,2%,98%,22%,30%,15%,33%,0%,43%,0%,0%
